# The list is not random: actives were taken first. Their share in the collection is about 8.8%.
# HT1080 IDH1KD tx: HT-1080 IDH1 knockdown cell toxicity (counter line); Potency, µM (highest dose often 46.1 µM), for the others: at the top dose activity, negative = toxicity, most hits filed as cytotoxic; hit rate 2% among 360,000; AID 686971; HT-1080 IDH1 knockdown viability, ATP luminescence, 48 h;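 also: potency is read from the fitted curve at half-maximal effect; 0% = DMSO wells and -100% = cell-free medium wells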
#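 After a 2 h attachment period, IDH1KD HT-1080 cells took pin-transferred compound for 48 h at 37 °C; ATP-based luminescence after 10 min room-temperature reagent incubation reported viability.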
# KB-V1 MDR tox: KB-V1 MDR subline cytotoxicity | Potency, µM (doses to about 46.1 µM), hits mostly cytotoxic | KB-V1 MDR cells viability, CellTiter-Glo, 72 h | hit rate 3.4% among 400,000; also: potency is read from the fitted curve at half-maximal effect; nearly all actives have a fitted effect of over 60% in size
#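 Following 72 h at 37 degrees C with compound, KB-V1 cell viability was read by CellTiter-Glo luminescence, medium being phenol-red-free DMEM plus 10% FBS; concentration-response parameters came from normalized, curve-fitted qHTS data.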
# IL-1B inflam inh: inhibitors of inflammasome signaling (IL-1 beta secretion); hit rate 4.7% among 360,000; activity change, % at 57.5 µM; THP-1 LPS/ATP IL-1B secretion, AlphaLISA, 16 h; active compounds read low; AID 743279; in the data active = activity change below about -50%; inconclusive = mostly about -30% to -49%
#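 THP-1 cells pretreated 1 hr with compounds (up to 57.5 uM final), then stimulated with LPS (250 ng/mL final) plus ATP (1.25 mM final); secreted IL-1B measured by AlphaLISA after 16 hr, decreased signal indicating inhibition.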
# KB-3-1 cytotox: KB-3-1 parental cell cytotoxicity | KB-3-1 viability, CellTiter-Glo ATP luminescence, 72 h | hit rate 1.4% among 400,000 | Potency, µM (highest dose often 46.1 µM), usual class: cytotoxic; also: potency is read from the fitted curve at half-maximal effect; nearly all actives have a fitted effect of over 60% in size
#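 Luminescent ATP read-out (CellTiter-Glo) measures survival of drug-naive KB-3-1 cells after 72 h compound exposure at 37 °C. Titration series was screened from lowest to highest concentration, with DMSO vehicle plates as background controls.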
# HT1080-NT tox: kills 2HG-producing HT-1080-NT fibrosarcoma cells; hit rate 1.6% among 360,000; Potency, µM (doses to about 46.1 µM), without a hit: at the top dose activity, negative = less viability, actives largely listed as cytotoxic; HT-1080-NT fibrosarcoma viability, CellTiter-Glo ATP luminescence, 48 h;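 also: NT is the 2HG producing partner of a matched IDH1 knockdown line; potency is read from the fitted curve at half-maximal effect; 0% = DMSO-treated cells and -100% = media-only wells without cells; nearly all actives have a fitted effect of over 55% in size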
#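 750 cells/well, RPMI + 5% FBS; 2 h settle, compound pin-transfer, 48 h at 37 degrees C. CellTiter-Glo 10 min RT, luminescence. Normalized to DMSO and media-only wells.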
# * marks the source's active call; other numbers are inactive results; i = inactive; ? = inconclusive; · = no result shown; [ ] = dose if it differs, or a comment. Unless noted, calls follow the shape of the dose curve; as a rule, active = well fitted curve in the direction sought with a large enough effect; inconclusive = small, poorly fitted or top-dose-only effect, or another doubt; inactive = no such curve, though single readings can be large; an effect the other way counts as inactive or inconclusive. Unless noted, % is scaled to controls: 0 for no effect and ±100 for the full control effect.
SMILES,HT1080 IDH1KD tx,KB-V1 MDR tox,IL-1B inflam inh,KB-3-1 cytotox,HT1080-NT tox
Cc1nc2ncnn2c(Nc2ccc3c(c2)OCCO3)c1C,-27%,?,41,i,-8%[9.24 µM]
N#Cc1c(NC(=O)c2ccc(Cn3cc(Br)cn3)o2)sc2c1CCCCCC2,?,2.6µM*,-8,?,?
N#Cc1cn(CCOc2ccc(F)cc2)c2ccccc12,-8%,i,-11,?,-5%
Oc1cccc2ccc(/C=C/c3cccs3)nc12,11µM*,i,-11,?,?
Cc1cccc(-c2nc(CSc3nncn4c3cc3oc(C)cc34)c(C)o2)c1,·,i,·,i,·
O=C(NCC(c1ccc(Cl)cc1)N1CCCCC1)c1ccccc1 (configuration not stated),·,i,·,i,·
CNc1ccc(/C=C\CCCO)cn1,19%,i,21,i,12%
Cc1ccc2nc(-c3ccc(N=Nc4cc(S(=O)(=O)O)c5ccccc5c4O)cc3)sc2c1S(=O)(=O)O,·,i,·,i,·
COc1cccc(CNC(=O)C(C)n2ncn3cccc3c2=O)c1OC (configuration not stated),·,i,·,i,·
Cc1cc(SCC(=O)N(C)CC(=O)Nc2ccc(F)cc2)nc2ccccc12,?,5.2µM*,0,i,-3%
COc1cc(C(=O)NCCOc2cc(C)cc(C)c2)cc(OC)c1OC,7.3µM*,5.8µM*,27,4.6µM*,12µM*
O=C(C=Cc1cccnc1)c1ccccc1,18µM*,?,-106*,?,?
COc1ccc2c(c1)C(=NN)c1cc(OC)ccc1-2,?,10µM*,-1,i,-15%
Cn1c(C(=O)NCCN2CCOCC2)cc2c(=O)n(C)c3ccccc3c21,0%,i,-8,i,-9%
CCOc1ccc(CCN2C(=O)C(=O)N([C@@H](CC(C)C)CN3CCC[C@H]3CN3C(=O)C(=O)NC[C@@H]3Cc3ccccc3)C[C@@H]2Cc2ccc(O)cc2)cc1,?,i,0,i,?
O=C(CSc1c2c(nc3cc(Cl)ccc13)CCCC2)NCc1ccccc1Cl,·,i,·,i,·
CCC(CO)Nc1ccn2nc(-c3cccs3)cc2n1 (configuration not stated),0%,i,-50*,i,22%
COc1ccc2cnn(CCOc3cc(C)ccc3C(C)C)c(=O)c2c1OC,-17%,6.5µM*,21,i,-5%
COc1cc2sc3cc(NCc4ccc(C)o4)ccc3c(=O)c2cc1OC,2%,i,-69*,i,-1%
COC(=O)N/N=C/c1cc(N=Nc2ccccc2Cl)ccc1O,-22%,?,?,?,-15%
CC1CCN(C(=O)CCC(=O)Nc2nnc(C3CCCCC3)s2)CC1,13%,i,57,i,12%
O=S1(=O)c2ccc(Br)cc2N2CCC[C@@H]2CN1Cc1ccccc1,3.7µM*,i,72,?,?
COc1cc(NC(=O)c2cccc(Cl)c2Cl)ccc1NC(=O)c1cc2ccccc2o1,·,i,·,i,·
O=S(=O)(c1ccc(Cl)cc1)N1CCN=C1SCc1cccc(Cl)c1,-15%,21µM*,16,i,-10%
COC(=O)c1ccccc1OCCOCCOc1cccc2ccc(C)nc12,-19%,?,23,i,?
SMILES,HT1080 IDH1KD tx,KB-V1 MDR tox,IL-1B inflam inh,KB-3-1 cytotox,HT1080-NT tox
COC(=O)c1cccc(-n2c(C)cc(C=O)c2C)c1,8%,i,14,i,9%
COc1ccc(OC)c(-c2cc(C(=O)NCCCn3ccnc3)no2)c1,-15%,i,-21,i,2%
Cn1nnc2cc(NC(=O)Nc3ccccc3F)ccc21,-5%,i,?,i,-4%
NC(=O)C(C(=O)/C=C/c1ccc(Cl)cc1)=C1SCCS1,?,6.5µM*,-99*,?,-7%
COc1ccc(N(CC(=O)Nc2ccc(F)c(Cl)c2)S(=O)(=O)c2c(C)noc2C)cc1,-22%,?,-54*,?,-11%
O=C(O)c1ccccc1OC1=NS(=O)(=O)c2ccccc21,·,i,·,?,·
O=C(Cc1c(F)cccc1Cl)NNC(=O)c1cccs1,6%,i,18,i,3%
COc1ccccc1N1CCN(S(=O)(=O)c2ccc3c(c2)CCCN3C(C)=O)CC1,·,i,·,i,·
Cc1cc(/C=C(/C#N)c2cccc(F)c2)c(C)n1-c1cccnc1,-30%,i,-89*,i,?
Cc1ccc2[nH]c(=O)c(CN(CCN3CCOCC3)C(=O)Nc3ccc(F)cc3)cc2c1,2%,i,-19,i,2%
COc1cc(CNC(C)C23CC4CC(CC(C4)C2)C3)ccc1OCC(=O)NC(C)(C)C (configuration not stated),23µM*,?,-88*,?,?
O=C(CCn1c(SCC(=O)NCc2ccco2)nc2ccccc2c1=O)NCCc1ccccc1,-4%,21µM*,0,i,0%
Cc1c(C(=O)NC2CCN(Cc3ccccc3)C2)oc2c(Cl)cccc12 (configuration not stated),?,i,-88*,i,?
O=S(=O)(Cc1nnnn1-c1ccc(Br)cc1)c1ccccc1,0%,i,-22,i,-3%
O=[N+]([O-])c1ccc(N2CCN(c3ccccn3)CC2)c(Cl)c1,-13%,?,-59*,i,-20%
CC1(C)c2ccccc2N2CC(=O)N[C@@]21/C=C/C=C/c1ccccc1,?,i,-28,?,10µM*
O=C(CC(c1ccccc1)c1ccccc1O)NCc1ccccc1Cl (configuration not stated),-25%,i,?,i,-25%
CCC(Sc1nnnn1-c1ccccc1)C(=O)Nc1nc2ccccc2s1 (configuration not stated),?,i,35,i,?
CC(Oc1ccccc1Cl)C(=O)Nc1ccc(S(=O)(=O)N2CCN(C)CC2)cc1 (configuration not stated),?,i,-55*,i,?
O=C(N/N=C/c1ccc(OC(F)F)cc1OC(F)F)c1ccc(Br)cc1,13%,i,16,i,15%
